About 83,000 compounds went through this panel and 20% of them were active in at least one assay; those are over-represented in the sample as a whole.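 Treatment: one concentration, 48 hours, 96-well format. Scoring: percent growth, with anything below 10 considered active.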 A number with no mark means an inactive call. Activity calls are given as the source filed them.
What was measured:
Test in all cases: NCI-60 one-dose screen, 48 h (100 = growth as untreated, 0 = no growth, -100 = all killed)
Details in all cases: 10 µM
NCI-H23 lung = test system: NCI-H23 lung
NCI-H226 lung = test system: NCI-H226 lung
NCI-H322M lung = test system: NCI-H322M lung
HOP-62 NSCLC = test system: HOP-62 NSCLC
NCI-H460 lung = test system: NCI-H460 lung
NCI-H522 lung = test system: NCI-H522 lung
A549/ATCC NSCLC = test system: A549/ATCC NSCLC
786-0 renal = test system: 786-0 renal
COLO 205 colon = test system: COLO 205 colon
DU-145 prostate = test system: DU-145 prostate

Row | Structure (SMILES) | growth (NCI-H23 lung) | growth (NCI-H226 lung) | growth (NCI-H322M lung) | growth (HOP-62 NSCLC) | growth (NCI-H460 lung) | growth (NCI-H522 lung) | growth (A549/ATCC NSCLC) | growth (786-0 renal) | growth (COLO 205 colon) | growth (DU-145 prostate)
1 | Fc1ccc2nc(-c3nc(-c4ccccc4)n4ccccc34)[nH]c2c1 | 57% | -11.9% (active) | -9.9% (active) | -76.2% (active) | -57% (active) | -41.2% (active) | -22.6% (active) | 0.317% (active) | 16.1% | -6.4% (active)
2 | CCN(CC)CCC(CNc1c(C)cnc2cc(Cl)ccc12)c1ccc(Cl)cc1 (stereo not given) | 61.3% | 102% | 53.8% | 66.2% | 67.7% | 31.7% | 64.7% | 58.2% | -45.5% (active) | 79%
3 | COc1ccc(/C=C/C(=O)Nc2ccc(-c3nc4ccc(OC)cc4s3)cc2)cc1 | 94.7% | 99.9% | 112% | 101% | 106% | 91.2% | 103% | 103% | 121% | 117%
4 | COc1cc(NC(=O)CSc2nc3ccccc3c(=O)n2CCc2ccccc2)cc(OC)c1OC | 26.6% | -0.963% (active) | 27.7% | 9.57% (active) | -30.2% (active) | -23.9% (active) | 24.9% | -80.1% (active) | 29.9% | 45.9%
5 | O=C(N/N=C/c1ccccc1O)C(O)(c1ccccc1)c1ccccc1 | 64.1% | 71.1% | 46% | 59% | 27.4% | 27.9% | 52.8% | 61.7% | 35.5% | 59.9%
6 | COc1ccc(-c2nnc(-c3c(-c4ccccc4)nc4ncccn34)o2)cc1OC | 97.2% | 93.2% | 94.2% | 84.6% | 107% | 94.2% | 96% | 102% | 100% | 109%
7 | NC(=O)c1ccc(-c2cccc3c(=O)nc(N4CCOCC4)oc23)cc1 | 92.4% | 82.6% | 93% | 95.1% | 105% | 89.5% | 100% | 100% | 104% | 103%
8 | CC1(C)CCC(=NNC(N)=S)CC1 | 99.1% | 110% | 115% | 111% | 104% | 97.1% | 106% | 113% | 125% | 111%
9 | COc1ccc(-c2nn(-c3cccc(NC(=O)c4cc(C(F)(F)F)cc(C(F)(F)F)c4)c3)cc2-c2ccncc2)cc1Cl | 81.1% | 78.3% | 73.1% | 88.1% | 62.3% | 14.8% | 53.1% | 81.2% | 90.7% | 83.7%
10 | O=[N+]([O-])c1ccc(Oc2cc(Cl)c(Cl)cc2Cl)c(C(F)(F)F)c1 | 111% | 94.6% | 98.1% | 95.3% | 97.7% | 87.1% | 91.1% | 107% | 122% | 104%
11 | COc1ccc2c(c1)O/C(=C\c1ccc([N+](=O)[O-])s1)C2=O | 5.99% (active) | 69.9% | 29.7% | 45.6% | 2.82% (active) | -72.5% (active) | 33.9% | 69% | -30% (active) | -6.02% (active)
12 | CN(CCc1ccccn1)c1ccccc1 | 110% | 113% | 113% | 104% | 118% | 109% | 99.7% | 98.5% | 104% | 121%
